According to PubChem BioAssay AID463195 (Sanford-Burnham Center for Chemical Genomics, 2010):
Hit rate of the full screen: of about 330,000 compounds, about 4,600 (1.4%) were called active. This is one part of a sample in which actives are shown more often than they occur. Unmarked numbers belong to inactive results.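 Rule for the calls: active = inhibition of 40% or more at the single tested concentration; inactive = the rest.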

test: wild-type TIM10 yeast growth inhibition – luminescence, uHTS, counter-screen for tim10-1 yeast inhibitor project, primary screen (AID 463195);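 note: wild-type TIM10 isogenic control strain grown at permissive 25 °C; 0% = DMSO yeast wells and 100% = minimal medium wells without yeast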; conditions: S. cerevisiae TIM10 strain growth, BacTiter-Glo luminescence, 24 h; at 10 µM; active compounds read high

Row | Compound | inhibition
1 | O=C(Nc1ccc(NC(=O)c2cccs2)cn1)c1ccco1 | 49.1% (active)
2 | COc1ccc(NS(=O)(=O)c2ccc(F)cc2F)cn1 | -5.52%
3 | COc1ccc(C(C)(C)C)cc1NC(=O)CCN1C(=O)C2CCCCC2C1=O (stereo not drawn) | 24.4%
4 | CC(C)c1nc(SCC(=O)Nc2cccc(C(=O)O)c2)c2c3c(sc2n1)CCCC3 | 6.83%
5 | O=C(NCCc1ccco1)c1nn(Cc2ccccc2)c(=O)c2ccccc12 | 2.63%
6 | Fc1cccc(Cl)c1CSc1ccc(-c2ccco2)nn1 | 46.6% (active)
7 | O=C(OCC(=O)N(CCc1ccccc1)Cc1ccccc1)c1ccccc1[N+](=O)[O-] | 6.8%
8 | C=C(C)COc1ccc(-c2ncncc2-c2ccc(OC)cc2)c(O)c1 | 17.4%
9 | Cc1cc(C(F)(F)F)nc(SCC(=O)Nc2nccs2)n1 | 2.33%
10 | CCOC(=O)C1(C)NC(c2ccco2)C2C(=O)N(c3ccccc3)C(=O)C21 (stereo not drawn) | -0.047%
11 | CCCCn1c(N)c(N(CCOC)C(=O)c2cccc(S(=O)(=O)N3CCCCC3)c2)c(=O)[nH]c1=O | -2.98%
12 | Cc1ccc(NC(=O)COC(=O)CN2CCCCCC2=O)c(C)c1 | 7.63%
13 | COc1ccc(/C=N/Nc2ccccc2C(=O)O)cc1 | 13.9%
14 | COc1ccccc1C(=O)COC(=O)CSCC(=O)Nc1cc(C)on1 | 11.1%
15 | COc1ccc(/C=C(\C#N)C(=O)ONC2=NCCCCC2)cc1 | 48.5% (active)
16 | COc1ccc(S(=O)(=O)Nc2cc(C)on2)cc1NC(C)=O | 12%
17 | CN(C)CCN(C(=O)CN1C(=O)c2ccccc2C1=O)c1nc2cc3c(cc2s1)OCCO3 | -5.86%
18 | CC(=O)c1ccc(N2Cc3ccccc3C2)cc1 | 8.18%
19 | CN(C(=O)CSc1nnc(N)s1)c1c(N)n(Cc2ccccc2)c(=O)[nH]c1=O | 10.2%
20 | CCc1cc2cc(OC)ccc2nc1SCC(=O)Nc1cc(OC)c(OC)cc1C(=O)O | 11.1%
21 | Cc1cc(C)cc(OCC(=O)O/N=C(\N)Cc2ccc([N+](=O)[O-])cc2)c1 | 18.5%
22 | C/C(=N\Nc1cccc(C(=O)O)c1)c1ccc2c(c1)Nc1ccccc1S2 | 10.7%
23 | COc1ccc(C(=O)Nc2sc(C)c(C)c2CN2CCOCC2)cc1 | 29%
24 | O=C(Nc1ccccc1)/C(=C\c1ccco1)NC(=O)c1ccco1 | -2.56%

Row | Compound | inhibition
25 | COc1ccc(C(=O)ON=C2c3ccccc3-c3ccccc32)cc1OC | 18%
26 | COc1ccc(Oc2coc3cc(OC(=O)c4cncc(Br)c4)ccc3c2=O)cc1 | 22.3%
27 | CC(=O)Nc1ccccc1OC(=O)N1CCOCC1 | -16.6%
28 | CCOc1ccc(/C=N/NC(N)=S)cc1 | -25.2%
29 | Cc1ccc(N2C(=O)C3C4C=CC(CC4)C3C2=O)cc1Cl (stereo not drawn) | 96.9% (active)
30 | COc1ccc(CN2C(CC(=O)Nc3cccnc3)c3ccc(C(F)(F)F)cc3S2(=O)=O)cc1 (stereo not drawn) | -7.66%
31 | Cc1nn(Cc2ccccc2Cl)c(C)c1NC(=O)Cn1nc([N+](=O)[O-])c(Cl)c1C | 2.84%
32 | COc1cc(NC(=O)c2ccc3c(c2)OCO3)ccc1NC(=O)c1cccs1 | 11%
33 | O=C1OC[C@@H]2CCCN2C(=O)[C@H](CC(=O)N(CCO)Cc2ccccc2)C/C=C\CC[C@@H]1Cc1ccc(F)cc1 | 1.13%
34 | O=C(COC(=O)C1CCCO1)Nc1nc(-c2ccc(F)cc2)cs1 (stereo not drawn) | 2.65%
35 | CC(/C=N/NC(=O)c1cc(-c2ccc3ccccc3c2)n[nH]1)=C\c1ccco1 | 45.8% (active)
36 | Cc1nn(C(=O)c2ccoc2C)c(N)c1-c1ccccc1 | -12.3%
37 | Cn1c(-c2sccc2OCc2cccc(C(F)(F)F)c2)n[nH]c1=S | 42.2% (active)
38 | COc1ccc2nc(N3CCN(C(=O)c4ccc([N+](=O)[O-])o4)CC3)sc2c1 | 43.2% (active)
39 | Cc1ccc(CNC(=O)c2cccc3c2C(=O)c2ccc(N4CCC(C)CC4)cc2S3(=O)=O)cc1 | 4.75%
40 | C/C(=N\NC(=O)C(N)=O)c1ccc2c(c1)OCCO2 | 9.07%
41 | O=C1c2ccccc2S(=O)(=O)N1CC(O)Cn1c2ccccc2c2ccccc21 (stereo not drawn) | 79.5% (active)
42 | O/N=C(\c1ccc2c(c1)OCCO2)C1CCCCC1 | 3.12%
43 | CCCN(CC1COc2ccccc2O1)C(=S)Nc1ccc(C)cc1 (stereo not drawn) | 30.5%
44 | CC(=O)Nc1ccc(S(=O)(=O)Nc2ccc(N3CCCCC3)cc2)cc1 | -2.15%
45 | Cc1ccc(C)c(NC2=NCC(=O)N2c2ccc3c(c2)OCCO3)c1 | 2.39%
46 | COc1cc(/C=N/n2c(C)n[nH]c2=S)ccc1OCc1ccccc1 | 8.61%
47 | Cc1cc(CNC(=O)c2cccc([N+](=O)[O-])c2)c2ccccc2n1 | 8.64%
48 | CC1=NN(c2ccc(Cl)c(C(=O)O)c2)C(=O)/C1=C/c1ccc(-c2ccccc2[N+](=O)[O-])o1 | 12.6%

Row | Compound | inhibition
49 | O=C(Cn1c(N2CCN(C/C=C/c3ccccc3)CC2)nc2ccccc21)c1ccccc1 | 30.9%
50 | CC1(C)CCSC(/C=C/c2ccccc2)=N1 | 59.5% (active)
51 | CCN(C(=O)COc1ccc(C(=O)c2ccccc2)cc1)c1ccccc1 | 16.5%
52 | COc1cc(NS(=O)(=O)c2ccc3ccccc3c2)c2ncccc2c1 | 9.71%
53 | O=C(COC(=O)C1CCCCC1)Nc1ccc([N+](=O)[O-])cc1 | 30.8%
54 | C/C(=N\Nc1ccc([N+](=O)[O-])cc1)c1ccc(-n2nncc2C(C)(C)C)cc1 | 8.53%
55 | CCOc1ccc(S(=O)(=O)NCCC(=O)N2CCCCCCC2)cc1 | -3.91%
56 | C=CCO/N=C/C1=C(O)C(C(=O)OC)C(C)(C)CC1=O (stereo not drawn) | 6.77%
57 | Cn1c(CNC(=O)c2ccco2)nnc1SCC(=O)N1CCN(c2ccccc2)CC1 | 2.03%
58 | Cc1ccc(-c2ccc(/C=C(\C#N)C(N)=S)o2)c([N+](=O)[O-])c1 | 51.5% (active)
59 | COc1ccc(OCc2cc(C(=O)N3CCCC3)no2)c2ccccc12 | -11.8%
60 | O=C(Nc1ccc(C(F)(F)F)cc1)c1cccc(-n2cnnn2)c1 | 93% (active)
61 | CC(C)C(NC(=O)C1CCC(C(C)(C)C)CC1)C(=O)NCCCN1CCCCC1 (stereo not drawn) | 6.75%
62 | CCN(CC)CC(=O)c1c[nH]c2ccc(OC)cc12 | -7.94%
63 | CCn1c(CNS(=O)(=O)c2ccc(Cl)cc2)n[nH]c1=S | -9.99%
64 | O=[N+]([O-])c1cc([N+](=O)[O-])c(Oc2cc(F)cc(F)c2F)cc1NN1CCCCC1 | -1.5%
65 | COC(C[C@@H](O)C[C@H](O)[C@H](C)OCc1ccccc1)OC | -0.06%
66 | COc1ccc(NC(=S)NCCN2CCC(C)CC2)cc1 | 4.83%
67 | CCc1cccc(NC(=O)C2CCCN(S(=O)(=O)c3ccc4[nH]c(=O)ccc4c3)C2)c1 (stereo not drawn) | -4.86%
68 | N=c1n(Cc2ccc(Cl)cc2)c2ccccc2n1CC(O)c1ccco1 (stereo not drawn) | 4.4%
69 | CC(C)[C@@H](C(=O)O)N(Cc1cccc(CN([C@H](C(=O)O)C(C)C)S(C)(=O)=O)c1)S(C)(=O)=O | 10.1%
70 | C=CCNC(=S)NNC(=O)c1ccc(Br)o1 | -5.99%
71 | CC(C)NC(=O)N1CCN(c2ccncc2S(=O)(=O)N2CCCCC2)CC1 | -2.83%
72 | CCn1nnc(NC(=O)c2cc(Cl)c(OC)c(Cl)c2)n1 | -27.2%

Row | Compound | inhibition
73 | CCOC(=O)c1cn[nH]c1NC(=S)Nc1ccccc1 | -4.24%
74 | COc1ccc(C(CNC(=O)COc2ccccc2OC)N2CCCCC2)cc1 (stereo not drawn) | 0.651%
75 | c1ccc(-c2cn3c(n2)CCc2ccc4cccnc4c2-3)cc1 | 43.3% (active)
76 | COCCN1C(=O)c2oc3c(C)cc(C)cc3c(=O)c2C1c1cccc(O)c1 (stereo not drawn) | -2.19%
77 | COc1cccc(NC(=O)CSc2nccn(-c3ccc4c(c3)OCCO4)c2=O)c1 | 44.8% (active)
78 | C/C(=N/NC(=S)Nc1ccccc1)c1ccc2c(c1)OCO2 | 43.2% (active)
79 | O=[N+]([O-])c1cc(C(F)(F)F)ccc1NCCc1ccncc1 | 6.18%
80 | COC(=O)c1ccc(/C=C2/C(=O)Oc3ccccc32)cc1 | 25.7%
81 | CN(C(=O)CN(CCO)CC(=O)N(C)C(C)(C)Cc1ccccc1)C(C)(C)Cc1ccccc1 | 15.9%
82 | Cc1ccc(N2C(=O)C3C4C=CC(CC4)C3C2=O)cc1Br (stereo not drawn) | 0.46%
83 | O=C(Cn1nc(CNc2ccc(Cl)cc2)[n+]2c1CCCCC2)c1ccc(Cl)cc1 | -4.18%
84 | O=C(Nc1cccc(-c2nc3ncccc3o2)c1)c1ccco1 | 12.8%
85 | Oc1ccc(/C=N/N(Cc2ccccc2)c2ccccc2)cc1 | 46% (active)
86 | COc1ccccc1-n1ccnc(SCC(=O)NC2CCCCC2)c1=O | 15.4%
87 | O=C(Nc1cc(S(=O)(=O)Nc2ccc(Cl)cc2)ccc1O)c1ccc(F)cc1F | -2.9%
88 | Cc1cccc(-n2ncc3c(=O)[nH]c(SCC(=O)Nc4cc(C)on4)nc32)c1 | -12.1%
89 | COc1cc(/C=C/CO)cc(OC)c1O[C@@H]1O[C@H](CO)[C@@H](O)[C@H](O)[C@H]1O | -4.81%
90 | O=C(Nc1cccc(Cl)c1)OCc1ccccn1 | 47.9% (active)
91 | Cc1cc(C)c(C)c(S(=O)(=O)Nc2ccc(O)cc2)c1C | 11.4%
92 | Cc1ccc(C)c(NC(=O)C2Cc3ccccc3CN2C(=O)OCc2ccccc2)c1 (stereo not drawn) | 27.9%
93 | C[C@@H]1CC[C@@]2(OC1)O[C@H]1C[C@H]3[C@@H]4CC=C5C[C@@H](O)[C@H](O)C[C@]5(C)C4CC[C@]3(C)[C@H]1[C@@H]2C (stereo partly drawn) | -10.1%
